Only some compounds are listed: those with a hit (about 6.6% of all), similar ones and a draw of the others.
GDH-TPI counter – GDH-TPI coupled enzyme inhibition counter-screen. GDH-TPI coupled enzyme counterscreen, NADH absorbance. inhibition, % at 4.8 µM. 360,000 compounds, 1.2% hits. AID 588335; in the data active = inhibition above about 30%;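 also: 0% = DMSO wells and 100% = wells lacking the enzyme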
Bead autofluor – compound fluorescence in toxin protease inhibitor counterscreen. compound autofluorescence counterscreen, microsphere flow cytometry; active compounds read high. fluorescence intensity (test concentration not listed). 360,000 compounds, 3.1% hits; in the data active = fluorescence intensity above about 16000; inconclusive = no clear call, values can overlap the other calls
Mtb FBA inh – inhibitors of M. tuberculosis fructose-bisphosphate aldolase; 360,000 compounds, 2.3% hits; purified M. tuberculosis FBA, fluorescence read-out; inhibition, % at 1 µM; AID 588726; in the data active = inhibition above about 27%;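 also: 0% = vehicle and 100% = reference inhibitor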
BoNT-A LC inh2 – blocks Botulinum neurotoxin A light chain protease. multiplex microsphere protease substrate cleavage, flow cytometry. inhibition, % at 10 µM. 360,000 compounds, 0.17% hits. AID 588499; also: plate controls were buffer without enzyme for full effect and enzyme alone for no effect
BoNT F protease – BoNT F light chain protease inhibition | AID 588497 | Multiplex microsphere protease cleavage assay, flow cytometry | 360,000 compounds, 0.22% hits | inhibition, % at 10 µM; in the data active = inhibition above about 35%, passing the limit was not always enough; inconclusive = no clear call, values can overlap the other calls; also: plate controls were buffer without enzyme for full effect and enzyme alone for no effect
Anthrax LF inh2 – inhibitors of Bacillus anthracis lethal factor protease. P15917. multiplex microsphere protease cleavage assay, LF. inhibition, % at 10 µM. 360,000 compounds, 0.12% hits. AID 588501; also: plate controls were buffer without enzyme for full effect and enzyme alone for no effect
Target sequence (P15917 whole entry, looked up): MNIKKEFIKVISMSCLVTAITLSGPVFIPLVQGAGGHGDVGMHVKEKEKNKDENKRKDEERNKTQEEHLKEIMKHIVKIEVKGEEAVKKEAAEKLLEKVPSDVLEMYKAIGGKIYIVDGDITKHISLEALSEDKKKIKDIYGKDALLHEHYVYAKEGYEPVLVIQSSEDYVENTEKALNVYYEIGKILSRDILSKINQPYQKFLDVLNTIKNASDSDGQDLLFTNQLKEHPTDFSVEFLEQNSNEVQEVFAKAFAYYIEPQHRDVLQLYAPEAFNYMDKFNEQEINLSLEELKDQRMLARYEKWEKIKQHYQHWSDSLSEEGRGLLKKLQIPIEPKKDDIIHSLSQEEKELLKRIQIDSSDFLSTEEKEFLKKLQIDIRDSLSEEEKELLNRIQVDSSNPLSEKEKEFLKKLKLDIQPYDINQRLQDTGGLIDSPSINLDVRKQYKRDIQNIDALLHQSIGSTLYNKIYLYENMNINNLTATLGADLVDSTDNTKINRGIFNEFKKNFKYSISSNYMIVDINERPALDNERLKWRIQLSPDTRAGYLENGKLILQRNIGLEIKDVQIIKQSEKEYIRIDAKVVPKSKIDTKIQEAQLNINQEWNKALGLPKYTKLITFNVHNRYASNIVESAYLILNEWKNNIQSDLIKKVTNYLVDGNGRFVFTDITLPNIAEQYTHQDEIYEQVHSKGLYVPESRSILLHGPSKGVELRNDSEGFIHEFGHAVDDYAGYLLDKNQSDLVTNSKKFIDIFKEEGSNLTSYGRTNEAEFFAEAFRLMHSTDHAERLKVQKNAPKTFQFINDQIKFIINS
Starred values were filed as active, the others as inactive. Rule as the data show it, unless noted: active = inhibition above about 30%; inconclusive = no clear call, values can overlap the other calls; inactive = below that.

For Cc1cccc(-n2c(-c3csc(C)c3)n[nH]c2=S)c1 the results were GDH-TPI counter 11, Bead autofluor 16396*, Mtb FBA inh 5, BoNT-A LC inh2 inconclusive, BoNT F protease -2 and Anthrax LF inh2 -8.
For COc1cc(/C=C/C(=O)c2c(O)cc(C)oc2=O)cc(OC)c1O the results were GDH-TPI counter 34*, Bead autofluor 6797, Mtb FBA inh -6, BoNT-A LC inh2 0, BoNT F protease -12 and Anthrax LF inh2 -8.
Screening Cc1ccc(Cn2c(=N)c(C(=O)NCc3ccco3)cc3c(=O)n4ccccc4nc32)cc1 returned GDH-TPI counter 12, Bead autofluor 3406, Mtb FBA inh 52*, BoNT-A LC inh2 8, BoNT F protease -24 and Anthrax LF inh2 7.
Cc1cc(=O)oc2cc(OCC(=O)Nc3nccs3)ccc12 was read as GDH-TPI counter 21, Bead autofluor 5337, Mtb FBA inh 14, BoNT-A LC inh2 0, BoNT F protease 1 and Anthrax LF inh2 0.
For O=C1N/C(=C/c2ccco2)C(=O)N1Cc1ccccc1F the results were GDH-TPI counter 33*, Bead autofluor 2060, Mtb FBA inh 0, BoNT-A LC inh2 0, BoNT F protease -10 and Anthrax LF inh2 1.
For Cc1ncoc1C(=O)Nc1ccc(Oc2ccccc2)cc1 the results were GDH-TPI counter 2, Bead autofluor 19937*, Mtb FBA inh -4, BoNT-A LC inh2 3, BoNT F protease -2 and Anthrax LF inh2 -3.
CCN1CCN(c2ncnc3c2nnn3Cc2ccccc2)CC1 was read as GDH-TPI counter -10, Bead autofluor 3080, Mtb FBA inh 0, BoNT-A LC inh2 1, BoNT F protease 1 and Anthrax LF inh2 -2.
CCN(c1ccc(NC(=O)COC(=O)C(C)N=C2NS(=O)(=O)c3ccccc32)cc1)C(C)C (stereo unspecified) was read as GDH-TPI counter -4 and Mtb FBA inh 3.
For CCCCCC1CC(CC(=O)O)C(=O)O1 (stereo unspecified) the results were GDH-TPI counter -8, Bead autofluor 3926, Mtb FBA inh 1, BoNT-A LC inh2 -1, BoNT F protease -4 and Anthrax LF inh2 -3.
Screening Cc1ccc(CSc2nc3c(c(=O)[nH]2)CCC3)cc1 returned GDH-TPI counter 9, Bead autofluor 20993*, Mtb FBA inh -3, BoNT-A LC inh2 inconclusive, BoNT F protease -4 and Anthrax LF inh2 -2.
For N#C/C(=C\c1ccc(N2CCOCC2)o1)c1nc2ccccc2[nH]1 the results were GDH-TPI counter 21, Bead autofluor 11443, Mtb FBA inh 14, BoNT-A LC inh2 -17, BoNT F protease 102* and Anthrax LF inh2 -4.
COc1ccc(-c2nn3c(-c4cccc(C)c4)nnc3s2)cc1OC was read as GDH-TPI counter 12, Bead autofluor 16794*, Mtb FBA inh 7, BoNT-A LC inh2 -3, BoNT F protease -5 and Anthrax LF inh2 -5.
O=C(OC1CSc2nc3ccccc3n2C1)c1ccco1 (stereo unspecified) was read as GDH-TPI counter 2, Bead autofluor 21891*, Mtb FBA inh -4, BoNT-A LC inh2 1, BoNT F protease 0 and Anthrax LF inh2 -5.
Screening O=C(C[n+]1cc(Br)cc2ccccc21)c1ccc(Cl)cc1 returned GDH-TPI counter -1, Bead autofluor 6803, Mtb FBA inh 2, BoNT-A LC inh2 104*, BoNT F protease 32 and Anthrax LF inh2 20.
`Cc1ccc2nc(-c3ccc(NC(=O)COCC(=O)O)cc3)sc2c1` gave GDH-TPI counter 25, Bead autofluor 4192, Mtb FBA inh 136*, BoNT-A LC inh2 -6, BoNT F protease inconclusive and Anthrax LF inh2 1.
Screening Cc1ccc(NC(=O)c2ccccc2-c2ccccc2C(=O)O)cc1 returned GDH-TPI counter -3, Bead autofluor 2122, Mtb FBA inh -5, BoNT-A LC inh2 0, BoNT F protease -1 and Anthrax LF inh2 1.
Nc1nc(CN2CCCCCC2)nc(Nc2ccc(F)cc2)n1 was read as GDH-TPI counter 16, Bead autofluor 2831, Mtb FBA inh -7, BoNT-A LC inh2 2, BoNT F protease 9 and Anthrax LF inh2 4.
For O=C(Nc1ccccc1)c1n[nH]c(Cn2cncn2)n1 the results were GDH-TPI counter -4, Bead autofluor 23808*, Mtb FBA inh 0, BoNT-A LC inh2 -2, BoNT F protease -1 and Anthrax LF inh2 -5.
`CC(=O)c1ccc(N2CCN(c3ccc(S(=O)(=O)NCCCN(C)C)cc3[N+](=O)[O-])CC2)cc1` gave GDH-TPI counter 57*, Bead autofluor inconclusive, Mtb FBA inh -4, BoNT-A LC inh2 -1, BoNT F protease -9 and Anthrax LF inh2 -4.
N#Cc1nc(-c2ccccc2F)oc1N1CCCC1 was read as GDH-TPI counter 19, Bead autofluor 10768, Mtb FBA inh active, BoNT-A LC inh2 -1, BoNT F protease -8 and Anthrax LF inh2 -6.
O=C(c1ccccc1)c1ccc(O)cc1O was read as GDH-TPI counter 52*, Bead autofluor 4936, Mtb FBA inh 2, BoNT-A LC inh2 -1, BoNT F protease 0 and Anthrax LF inh2 3.
Cc1cc(C)cc(Oc2coc3cc(OC(=O)c4cccs4)ccc3c2=O)c1 was read as GDH-TPI counter 1, Bead autofluor 3450, Mtb FBA inh 7, BoNT-A LC inh2 1, BoNT F protease -4 and Anthrax LF inh2 0.
CC1(C)Cc2c(c(=S)nc(-c3ccccc3)n2Cc2cccnc2)CO1 was read as GDH-TPI counter 13, Bead autofluor 3785, Mtb FBA inh 1, BoNT-A LC inh2 2, BoNT F protease 26 and Anthrax LF inh2 11.
`CC1CCN(S(=O)(=O)c2ccc(-c3nnc(SCc4cccnc4)o3)cc2)CC1` gave GDH-TPI counter -2, Bead autofluor 23932*, Mtb FBA inh -5, BoNT-A LC inh2 -1, BoNT F protease -3 and Anthrax LF inh2 -2.
Screening O=C(Nc1ccc(Cl)cc1)N1CCC(c2nc(-c3cccs3)no2)CC1 returned GDH-TPI counter 1, Bead autofluor 24323*, Mtb FBA inh -2, BoNT-A LC inh2 inconclusive, BoNT F protease -2 and Anthrax LF inh2 -3.
Screening C/C=C/c1cccc(-c2nc(C(=O)N3CCCCC3)cc3c2[C@@H](CCO)N(C(=O)NC(C)C)C3)c1 returned Bead autofluor 6273, BoNT-A LC inh2 0, BoNT F protease -4 and Anthrax LF inh2 -4.
`CN1CCN(c2ccc(NC(=O)c3ccc(-c4ccc(Br)cc4)o3)cc2)CC1` gave GDH-TPI counter 15, Bead autofluor 2828, Mtb FBA inh -1, BoNT-A LC inh2 -1, BoNT F protease -32 and Anthrax LF inh2 -17.
FC(F)(F)c1ccccc1Cc1c(-c2cccc(Cl)c2)nc2c3ccccc3ccn12 was read as Bead autofluor 6017, BoNT-A LC inh2 1, BoNT F protease -5 and Anthrax LF inh2 0.
For CCc1cc(=O)oc2c3c(cc(OCC(=O)NCc4ccco4)c12)OC(C)(C)CC3 the results were GDH-TPI counter 23, Bead autofluor 6053, Mtb FBA inh 154*, BoNT-A LC inh2 -1, BoNT F protease 4 and Anthrax LF inh2 -3.

Assay outcomes as filed in PubChem BioAssay.
